HP1b binding inh: HTS for Inhibitors of HP1-beta Chromodomain Interactions with Methylated Histone Tails | AlphaScreen HP1-beta / biotin-H3K9me3 peptide binding | 390,000 compounds, 0.56% hits | Potency, µM (top dose mostly 114 µM), for inactives: at the highest dose activity change, negative = inhibition, most hits filed as inhibitors; also: nearly all actives have a fitted effect of over 70% in size
Target sequence (P83916 whole entry, looked up): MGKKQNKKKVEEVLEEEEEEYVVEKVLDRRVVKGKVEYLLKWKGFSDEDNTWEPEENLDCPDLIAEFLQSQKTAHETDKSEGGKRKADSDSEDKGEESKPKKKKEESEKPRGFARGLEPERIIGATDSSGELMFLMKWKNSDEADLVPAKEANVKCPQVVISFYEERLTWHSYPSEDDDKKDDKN
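Compound inhibition of the preformed complex between 50 nM HP1-beta and 50 nM biotinylated H3K9me3 peptide was read by AlphaScreen. Buffer was PBS pH 7.4 with 0.01% Tween-20. Incubations ran 30 min at room temperature, with 10 ug/mL donor/acceptor beads.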
L3MBTL1 inh: qHTS Assay for the Inhibitors of L3MBTL1 | Potency, µM (highest dose often 57.1 µM), for the others: top-dose activity, negative = inhibition, actives largely listed as inhibitors | AID 485360, 2010 | 230,000 compounds, 0.66% hits | AlphaScreen L3MBTL1–H3K9me1 peptide binding | Lethal(3)malignant brain tumor-like protein 1 (Homo sapiens), Q9Y468; also: % is scaled to controls: 0 for no effect and ±100 for the full control effect; nearly all actives have a fitted effect of over 60% in size
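First, the protein-peptide complex forms for 30 min at room temperature (L3MBTL1 50 nM, biotinylated H3K9me1 peptide 75 nM). Next, compounds are pin-transferred and incubated 30 min. Finally, AlphaScreen beads are added and read after 30 min.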
BAZ2B block: qHTS Assay for Inhibitors of BAZ2B; Bromodomain adjacent to zinc finger domain protein 2B (Homo sapiens), Q9UIF8; Potency, µM (top dose mostly 114 µM), for inactives: at the top dose activity change, negative = inhibition, hits mostly inhibitors; 360,000 compounds, 4.4% hits; AlphaScreen BAZ2B-H3K14Ac peptide displacement; also: % is scaled to controls: 0 for no effect and ±100 for the full control effect; nearly all actives have a fitted effect of over 60% in size
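Inhibition is scored as reduced AlphaScreen emission. The BAZ2B/b-H3(5-23)K14Ac complex (50 nM each) in PBS pH 7.4, 0.01% Tween-20 meets compound (up to 110 uM) for 30 min at RT before bead addition.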
Sfp PPTase inh: qHTS Assay for Inhibitors of Bacillus subtilis Sfp phosphopantetheinyl transferase (PPTase); 4'-phosphopantetheinyl transferase ffp (Bacillus subtilis), Q9F4F7; Biochemical Sfp PPTase activity, qHTS; Potency, µM, without a hit: largest response in the series, negative = inhibition, usual class: inhibitors; 310,000 compounds, 3.5% hits; AID 1490, 2009;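 also: the enzyme is Sfp with the accession as filed and its product quenches rhodamine fluorescence; 0% = enzyme reaction without inhibitor and -100% = no enzyme wells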
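Fluorescence-quenching assay with 15 nM Sfp, 5 uM rhodamine-CoA and 12.5 uM BHQ-2-labelled ybbR peptide in pH 7.6 Hepes/MgCl2 buffer. Enzyme was pre-incubated with compound for 15 min at room temperature. Rate was taken from the 30-min fluorescence change (525/598 nm).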
JMJD2A Tudor inh: qHTS Assay for Inhibitors of JMJD2A-Tudor Domain; Potency, µM (series often up to 114 µM), for inactives: at the highest dose activity change, negative = inhibition, most hits filed as inhibitors; AlphaScreen JMJD2A-Tudor / H3K4me3 peptide binding; Lysine-specific demethylase 4A (Homo sapiens), O75164; 390,000 compounds, 4.4% hits; also: % is scaled to controls: 0 for no effect and ±100 for the full control effect; nearly all actives have a fitted effect of over 50% in size
G9a inh: qHTS Assay for Inhibitors of Histone Lysine Methyltransferase G9a; Histone-lysine N-methyltransferase EHMT2 (Homo sapiens), Q96KQ7; G9a H3K9 monomethylation, AlphaScreen, 2 h; Potency, µM (top dose mostly 102 µM), for the others: top-dose activity, negative = inhibition, actives largely listed as inhibitors; 350,000 compounds, 8.8% hits; AID 504332, 2011; also: % is scaled to controls: 0 for no effect and ±100 for the full control effect; nearly all actives have a fitted effect of over 75% in size
Target sequence (Q96KQ7 913-1193 limits assumed): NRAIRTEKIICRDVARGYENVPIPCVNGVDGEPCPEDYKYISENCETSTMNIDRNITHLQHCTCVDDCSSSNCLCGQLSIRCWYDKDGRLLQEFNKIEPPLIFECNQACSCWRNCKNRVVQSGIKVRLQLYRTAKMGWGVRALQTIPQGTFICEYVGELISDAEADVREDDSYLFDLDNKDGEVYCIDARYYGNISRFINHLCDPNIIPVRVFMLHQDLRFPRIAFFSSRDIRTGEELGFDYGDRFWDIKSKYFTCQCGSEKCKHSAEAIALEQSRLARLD
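Step 1: enzyme (final 20 nM) with compound, 15 min RT. Step 2: substrate peptide 500 nM and SAM 20 uM, 2 h RT. Step 3: anti-H3K9me1 antibody and AlphaScreen beads, 10 min, then plate read.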
* hit, by the source's call; ? = inconclusive; / = no result given; ! = repeats disagree; [ ] = dose if it differs, or a comment. Hits are enriched below; roughly 12% of the tested compounds scored in any of these assays. Calls follow the shape of the dose curve; as a rule, active = well fitted curve in the direction sought with a large enough effect; inconclusive = small, poorly fitted or top-dose-only effect, or another doubt; inactive = no such curve, though single readings can be large; an effect the other way counts as inactive or inconclusive. Potency is read from the fitted curve at half-maximal effect.

SMILES	HP1b binding inh	L3MBTL1 inh	BAZ2B block	Sfp PPTase inh	JMJD2A Tudor inh	G9a inh
CCOC(=O)c1ccc(NC2=CC(c3ccc(O)c(OCC)c3)N(c3ccc(C(=O)OCC)cc3)C2=O)cc1 (stereo not given)	12.5%	/	-16.5%	/	-9.3%	-1.8%[59 µM]
COc1ccc(C2CC(=O)N3C(=C2C#N)SCC3(O)c2ccccc2)cc1 (stereo not given)	2.6%	-4.8%	-26.9%	50.1µM*	?	-34.9%[59 µM]
CC(C)Cn1nnnc1S(=O)(=O)CC#N	/	/	/	-12.1%	/	/
O=C(Cc1ccc(Cl)cc1)NNC(=O)c1cnccn1	8.5%	-10.5%	5.7%	8.0%	50.1µM*	?
CCCC(=O)Nc1ccc2c(c1)nc1n2CCOC1	29.9%	-0.8%	5.2%	13.7%	-6.7%	?
CCCNc1nc(C#N)nc(Nc2ccccc2)n1	/	/	/	/	-2.1%	/
CCCCNC(=O)c1ccc2c(=O)n(-c3ccccc3)c(=O)[nH]c2c1	19.0%	/	-0.4%	/	-6.8%	0.3%[59 µM]
Cc1oc2c(c1C(=O)Nc1ccc(OC(F)(F)F)cc1)C1=NCCN1C=N2	28.5%	/	-1.4%	/	-11.3%	12.8%[59 µM]
COc1ccc(CCNC(=S)NCCc2c[nH]c3ccccc23)cc1	-14.2%	-26.3%	35.5µM*	32.4%	?	44.7µM*
O=C(CSc1ncc2c(n1)-c1ccccc1N(Cc1ccc(Cl)cc1)S2(=O)=O)c1ccc(Cl)cc1	46.4%	/	3.1%	/	-0.3%	0.8%[59 µM]
COc1ccc(NC(=O)CNCCC2=CCCCC2)cc1	0.9%	/	6.8%	2.6%	-15.7%	-4.5%[12.7 µM]
COCCCNC(=O)c1sc2nc(C)c(C(=O)Nc3ccc(Cl)cc3)c(-c3ccc(Br)cc3)c2c1N	32.1%	/	-45.8%	/	-3.1%	-17.1%[59 µM]
COc1cc2c(cc1NC(=O)c1cccc([N+](=O)[O-])c1)oc1ccccc12	-13.5%	-10.9%	4.3%	-6.4%	-16.6%	50.1µM*
CCCC(C1=C(O)CC(C)(C)CC1=O)C1C(=O)CC(C)(C)CC1=O (stereo not given)	55.4%	-5.9%	-2.7%	-29.2%	-2.2%	28.2µM*
O=C(COc1ccccc1[N+](=O)[O-])N1CCC(c2nc3ccccc3o2)CC1	29.9%	/	-14.8%	/	-2.3%	8.7%[59 µM]
Cn1cnc(S(=O)(=O)Nc2cc(-c3ccc(Cl)cc3)nn2C)c1	28.8%	8.6%	-0.3%	10.7%	-10.7%	50.1µM*
S=C1NC2=C(CCCC2=C2SCCS2)C(c2ccccc2)N1 (stereo not given)	-16.1%	?	?	-6.5%	?	10µM*
O=C(NC(=S)Nc1ccc(S(=O)(=O)N2CCCC2)cc1)c1cccs1	0.5%	-11.7%	-28.0%	?	-18.4%	-29.5%[59 µM]
CCc1nnc(NC(=O)CSc2nc3[nH]ncc3c(=O)[nH]2)s1	22.1%	/	-23.4%	8.4%	-8.4%	?
COc1cc(/C=C/C(=O)O)cc(S(=O)(=O)Nc2ccc3nc(SC)sc3c2)c1OC	14.4%	-0.9%	/	0.0%	-13.9%	39.8µM*
Cc1ccc(NC(=O)N2CC3CCCN3c3ccccc32)cc1C (stereo not given)	?	/	25.1µM*	/	50.1µM*	10µM*
O=C(O)c1[nH]c2ccccc2c1NS(=O)(=O)c1ccc(F)cc1	1.9%	/	?	7.1%	-20.5%	70.8µM*
Clc1ccc(OCc2nc(-c3ccccn3)n[nH]2)cc1	52.8%	?	22.4µM*	1.8%	20µM*	84.9%[59 µM]

High-throughput results (PubChem BioAssay)
